Measured values taken from PubChem BioAssay AID1851 (National Center for Advancing Translational Sciences (NCATS), 2009).
Values joined by “and” are separate entries in the source; they are usually repeats but may differ in a detail not shown here. Identical values can stand only once. The whole screen tested about 16,000 compounds, of which about 5,800 (36%) were called active. Roughly 23% stayed inconclusive and do not appear here. Calls follow the shape of the dose curve; as a rule, active = well fitted curve in the direction sought with a large enough effect; inconclusive = small, poorly fitted or top-dose-only effect, or effect the other way; inactive = no such curve, though single readings can be large or run the other way. This is one part of the list. Where a structure was tested more than once in an assay, its records may differ in their call.

target: Cytochrome P450 2C19 (Homo sapiens) (UniProt P33261); assay: Cytochrome panel assay with activity outcomes; settings: recombinant CYP, pro-luciferin dealkylation, luminescence, p450-cyp2c19; series mostly up to 57.1 µM; activity, negative = inhibition: at the top concentration
% is scaled to controls: 0 for no effect and ±100 for the full control effect.

Sequence of Cytochrome P450 2C19 (Homo sapiens) (P33261 whole entry, looked up): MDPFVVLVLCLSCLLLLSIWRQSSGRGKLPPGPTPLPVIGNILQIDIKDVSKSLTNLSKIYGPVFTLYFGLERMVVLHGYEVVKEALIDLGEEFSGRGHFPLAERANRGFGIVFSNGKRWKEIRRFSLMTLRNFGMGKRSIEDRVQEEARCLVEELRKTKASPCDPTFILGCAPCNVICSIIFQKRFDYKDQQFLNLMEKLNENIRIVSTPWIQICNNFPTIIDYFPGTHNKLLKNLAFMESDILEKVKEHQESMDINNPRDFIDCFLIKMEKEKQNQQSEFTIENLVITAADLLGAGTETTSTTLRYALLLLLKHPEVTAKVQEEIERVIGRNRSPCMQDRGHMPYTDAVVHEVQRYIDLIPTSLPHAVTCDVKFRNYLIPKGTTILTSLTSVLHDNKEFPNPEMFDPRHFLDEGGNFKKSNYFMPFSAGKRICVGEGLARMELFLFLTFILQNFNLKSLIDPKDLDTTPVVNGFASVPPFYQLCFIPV

SMILES	activity, negative = inhibition	AC50
CN(C)CCC[C@@]1(c2ccc(F)cc2)OCc2cc(C#N)ccc21		inactive and 3.16 µM (active)
NCC[C@H](O)C(=O)N[C@H]1C[C@@H](N)[C@@H](O[C@H]2O[C@@H](CN)[C@@H](O)[C@@H](O)[C@@H]2O)[C@@H](O)[C@@H]1O[C@H]1O[C@@H](CO)[C@@H](O)[C@@H](N)[C@@H]1O	8.94% [at 25.6 µM] (inactive)	
NC(=O)C[C@H](NC(=O)Cc1ccc(O)cc1O)C(=O)O	31.1% (inactive)	
CC1(CC(=O)O)O[C@H]2CCCCC[C@H]2O1 (stereo partly specified) (tested in a mixture with another compound)	1.88% [at 11.4 µM] (inactive)	
CNc1nc(NCCOC23CC4CC(CC(C4)C2)C3)nc(OCC(F)(F)F)n1		1.41 µM (active)
COCCN1CN=C(Nc2nc3ccccc3s2)NC1		14.1 µM (active)
COc1cc(/C=N/O)cc(Br)c1OCc1ccc(Cl)cc1		1.58 µM (active)
C/C(CC/C(C)=N/O)=N/O	6.8% [at 11.4 µM] (inactive)	
N#CCCn1c(=O)c(-c2ccc(F)cc2)nc2cnc(OCc3ccccc3)nc21	15.8% (inactive)	
CCOC(=O)N/N=C1/C[C@@H](O)[C@@H](O)[C@@H]2[C@@H]3C(=O)N([C@@H](C)c4ccccc4)C(=O)[C@H]3CC[C@@H]12	-0.98% [at 11.4 µM] (inactive)	
CN(C)c1ccc(-c2cc(N(C)Cc3ccco3)ncn2)cc1		10 µM (active)
Cc1ccc(C2(C)NC(=O)N(CC(=O)Nc3cc(C)on3)C2=O)cc1 (stereo unspecified)	-26.8% (inactive)	
COc1cccc(OC)c1/C(O)=C(\C#N)c1nc2ccccc2[nH]1		7.08 µM (active)
O=C(c1ccc(C(F)(F)F)cc1)c1c[nH]c(C(=O)NCCCn2ccnc2)c1		0.631 µM (active)
N#C/C(=C\Nc1ccccn1)C(=O)c1ccco1	-6.24% [at 11.4 µM] (inactive)	
O=C(CCCCn1c(=S)[nH]c2ccsc2c1=O)NCc1ccco1		14.1 µM (active)
CCc1ccc(OCC(=O)OC2CCS(=O)(=O)C2)cc1 (stereo unspecified)	-23.3% (inactive)	
S=c1[nH]nc(C2CCCCC2)n1/N=C/c1cccs1		0.708 µM (active)
CCCC(O)(CCC)C(=O)NN1CCCCC1	-29.5% (inactive)	
O=c1c(-c2ccccc2)nc2cnc(N3CCOCC3)nc2n1Cc1cccs1	-32.2% (inactive)	
O=[N+]([O-])c1cc(/C=N/N2CCN(C3c4ccccc4-c4ccccc43)CC2)ccc1Cl	1.97% (inactive)	

SMILES	activity, negative = inhibition	AC50
O=c1/c(=C\c2ccc(O)cc2)sc2n1C(c1ccccc1)C(c1ccccc1)=NN=2 (stereo unspecified)		1.58 µM (active)
COC(=O)[C@@]1(Cc2ccc(F)cc2)[C@@H]2C(=CC(=O)[C@H]2CC(=O)C(=O)N(C)C)CN1C(=O)c1ccccc1		25.1 µM (active)
COc1ccc(CNc2ccnc(-c3ccccc3CN(C)C)n2)c(OC)c1	40.8% (inactive)	
Cc1ccc2nc(-c3ccc(NC(=O)c4ccc(N)cc4)c(S(=O)(=O)O)c3)sc2c1	0.214% [at 11.4 µM] (inactive)	
NC(N)=NC(=O)c1nc(Cl)c(N)nc1N	-14.1% (inactive)	
COCCCNC(=O)C1CC(=O)N(CCc2ccc(OC)c(OC)c2)C1 (stereo unspecified)	-23.4% (inactive)	
COc1cc(N=C(N)N=C(N)N)c2ncccc2c1	36.7% [at 11.4 µM] (inactive)	
Cc1ccc(N(Cc2ccc([N+](=O)[O-])cc2)C(=O)c2ccco2)cc1		10 µM (active)
CCN(CC)C(=O)C1CCCN(c2ccc([N+](=O)[O-])cc2/C=N/NC(=O)c2ccc([N+](=O)[O-])cc2)C1 (stereo unspecified)		14.1 µM (active)
C[C@@H](C(=O)Nc1ccc2ccccc2c1)[C@@H]1C[C@@]1(C)[C@@H](NC(=O)c1cnccn1)c1ccccc1	-42.8% (inactive)	
C/C(CCN1CCCc2nc(C)c(C)cc21)=N\OC[C@@H](O)COCc1ccco1	7.43% [at 11.4 µM] (inactive)	
CCCn1nnnc1NC(=O)COc1ccc(Cl)cc1C		7.94 µM (active)
O=C(Cc1ccccc1)Nc1nc2ccc(Cl)cc2c2nc(-c3ccco3)nn12		1.58 µM (active)
CC(C)NCCCOc1ccc(Cl)cc1Br		8.91 µM (active)
Cc1noc(C)c1-c1ccc2ncnc(N3CCN(C)CC3)c2c1	-24.5% (inactive)	
COC(=O)c1ccc(C23CC2(C(NP(=O)(c2ccccc2)c2ccccc2)c2ccccc2)C3)cc1 (stereo unspecified)		10 µM (active)
O=C(N/N=C\c1ccc(Sc2ccccn2)o1)c1cccc(Br)c1		2.51 µM (active)
COc1cccc2c1[C@@H]1CN(CCCCn3c(=O)[nH]c4c(sc5ncc(-c6ccccc6)nc54)c3=O)C[C@H]1CO2	-32.6% (inactive)	
COc1cccc(-c2cncnc2NCc2ccc(OC)cc2OC)c1		1.26 µM (active)
Cc1ccc(-n2nnnc2Sc2nc([N+](=O)[O-])nn2C)cc1C		3.98 µM (active)
O=C1c2ccccc2C(=O)N1CC1c2ccccc2CCN1S(=O)(=O)c1ccccc1 (stereo unspecified)		2 µM (active)

SMILES	activity, negative = inhibition	AC50
CCCC[C@@H]1C[C@H]1C(NC(=O)c1ccco1)c1ccc(Cl)cc1 (stereo partly specified)		0.316 µM (active)
COc1ccc2[nH]cc(CCNc3ccnc(-c4ccccc4C(F)(F)F)n3)c2c1		25.1 µM (active)
Cc1cc(SCC(=O)c2cccs2)nc2c(C)cccc12		3.16 µM (active)
CS(=O)(=O)N1CCC2(CCN(C(=O)Nc3cccc(C#N)c3)CC2)CC1	-27.4% (inactive)	
CCN(CC)c1ccc2cc(C(C)=O)c(=O)oc2c1		1.58 µM (active)
O=C(N/N=C/C=C/c1ccc([N+](=O)[O-])cc1)c1cccs1		inactive
O=c1n(-c2ccccc2)c(=O)n2n1CC[C@H]1/C(=N\OCc3ccccc3)[C@H]3O[C@@H]3[C@@H](O)[C@@H]12	44.7% [at 11.4 µM] (inactive)	
CCC(=O)Nc1ccc(/C(C)=N\NS(=O)(=O)c2ccc(C)cc2)cc1		3.98 µM (active)
COc1ccccc1/C=N/NC(=Nc1ccc(C)cc1)c1nc2ccccc2s1	-4.38% (inactive)	
O=[N+]([O-])c1ccc([C@@H](Nc2ccccc2)c2ccc3cccnc3c2O)cc1		3.98 µM (active)
O=C(O)[C@@H](S)[C@H](S)C(=O)O	-39.9% [at 11.4 µM] (inactive)	
CCN1CCCC1CNC(=O)C(=O)Nc1ccccc1OC (stereo unspecified)	-21.8% (inactive)	
O=C1Nc2ccccc2Nc2ncccc21		inactive
CN(Cc1ccccc1)S(=O)(=O)c1ccc(OCC(=O)N2CCOCC2)cc1	-58.2% (inactive)	
COc1ccc(CCNc2nc(-c3cccnc3)cs2)cc1OC		1.41 µM (active)
C1CCC(C(C[C@@H]2CCCCN2)C2CCCCC2)CC1		inactive
CCN1CCc2c(sc(NC(=S)NC(=O)c3ccccc3)c2C#N)C1	-59.3% (inactive)	
COC(=O)C1CCC(C)(C(=O)Nc2ccccc2)C1(C)C (stereo unspecified)		3.55 µM (active)
Cc1cc(/C=N/n2cnnc2)c(C)n1-c1ccc(OCc2ccccc2F)cc1		2 µM (active)
